Screening results as filed in PubChem.
IL2 activator: activators of IL-2 | IL-2 activation reporter assay, cell-based qHTS; stimulated with anti-CD3/CD4/CD28 beads; in transgenic mouse T cells | activation, % (series mostly up to about 46 µM) | actives 0.065% (n = 360,000) | AID 652025; in the data active means activation above about 50%; inconclusive means mostly about 30% to 49%; further: 0% is about no effect
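Using fluorescent plate cytometry, EGFP and DsRed are detected in transgenic mouse T cells stimulated 18 h at 37 degrees C with antibody-coated beads after 60 min compound pretreatment.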
BRCA1 expr act: activators of BRCA1 expression; MCF7-BRCA1-FFLuc reporter, luminescence, 48 h; response scale: scaled: vehicle 0%, 10 µM genistein 100%; Potency, µM (doses to about 46.1 µM), without a hit: at the top dose activation, most hits filed as activators; actives 1.1% (n = 380,000); further: potency means the concentration at half of the fitted maximal effect; nearly all actives have a fitted effect of over 80% in size
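48 h compound treatment of MCF7-BRCA1-FFLuc cells (phenol-red free MEM, 37 °C), then 15 min with luciferase substrate and luminescence imaging.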
ELG1 DNA repair: blocks ELG1-dependent DNA repair in HEK293T cells | AID 504467 | Potency, µM (titrated, usually from 46.1 µM), without a hit: at the top dose activity change, negative = inhibition, hits mostly inhibitors | actives 2.3% (n = 330,000) | HEK293T ELG1-luciferase reporter, luminescence, 16 h; DNA damage induced by 5-fluorouridine; further: potency means the concentration at half of the fitted maximal effect; on the % scale 0 is the no-effect control and ±100 the full control effect; nearly all actives have a fitted effect of over 55% in size
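Reporter activity after DNA damage by 5-fluorouridine is monitored. Compound-treated cells incubate 16 hr at 37 °C, then ONE-Glo is added for 30 min before luminescence reading.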
Nrf2 activator: activators of Nrf2 (ARE) signaling; actives 0.31% (n = 410,000); AREc32 ARE-luciferase reporter (MCF7-derived line), luminescence, 24 h; Potency, µM (highest dose often 46.1 µM), for the others: at the highest dose activation, hits mostly activators; further: potency means the concentration at half of the fitted maximal effect; % of control where 0% means no effect; nearly all actives have a fitted effect of over 65% in size
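Nrf2 activation is followed as ARE-luciferase induction in the AREc32 line after one day of compound treatment; luminescence is read with Steady-Glo.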
* = called active by the depositor; u = inconclusive; x = not tested or not shown; [ ] = remark or other dose. A selection: hits, their analogues and other compounds. The true share with any hit is near 3.1%. Unless noted, the call rests on the fitted dose curve; in most records, active means well fitted curve in the direction sought with a large enough effect; inconclusive means small, poorly fitted or top-dose-only effect, or another doubt; inactive means no such curve, though single readings can be large; an effect the other way counts as inactive or inconclusive.

SMILES | IL2 activator | BRCA1 expr act | ELG1 DNA repair | Nrf2 activator
CCc1nc2ccccc2c(C(=O)OCC(=O)Nc2cccc(S(=O)(=O)NC3=NCCCCC3)c2)c1C | -1.8 | -68.8% | 13µM* | -1.6%
COc1cc(/C=C/C(=O)OCC(=O)c2ccc(OC(F)F)cc2)ccc1O | 1.0 | -26.9% | 18.3µM* | 12.7%
CCCn1c(C)nc2c(c1=O)c1nc3ccccc3nc1n2CCC1=CCCCC1 | 3.0 | -3.2% | -20.5% | 2.2%
COc1ccc(-n2c(N)c(C(=O)NCc3ccco3)c3nc4ccccc4nc32)cc1OC | -5.4 | 0.1% | 6.51µM* | 11.1%
COc1ccc(CNc2nc(-c3ccccc3)nn2C(=O)c2ccc([N+](=O)[O-])cc2)cc1 | -0.9 | 11.2µM* | u | 3.8%
O=C(Nc1ccc(Br)cc1)c1ccco1 | 1.5 | u | u | u
COc1ccc(C(=O)Nc2ccccc2N2CCN(C(=O)C(C)C)CC2)cc1Cl | 0.4 | -36.3% | 23.1µM* | 2.0%
CCOC(=O)N1CCC(N2CCCC(C(=O)c3ccc4cc(OC)ccc4c3)C2)CC1 (stereo unspecified) | -2.8 | -47.4% | 23.1µM* | 6.2%
CCOC(=O)c1[nH]c2ccccc2c1NC(=O)c1ccc(Br)cc1 | x | -0.2% | x | -0.4%
CCOc1cc(/C=N/NC(=O)c2ccc(CN3CCOCC3)cc2)ccc1OCc1ccccc1 | -5.0 | -56.8% | 18.4µM* | 2.6%
CCOC(=O)c1c(C)[nH]c(C(=O)CN2C(=O)NC3(CCCC3)C2=O)c1C | 1.9 | 0.0% | u | 1.9%
Cc1cccc(-c2noc(-c3cccnc3NCc3ccccc3Cl)n2)c1 | x | 21.5% | x | -0.2%
C=C(C)COc1ccc(-c2n[nH]c(C)c2-c2ccc(OC)c(OC)c2)c(O)c1 | -2.8 | -75.8% | 20.6µM* | 2.9%
CC(C)OC(=O)c1ccc(NCc2cc(O)ccc2O)cc1 | -2.7 | -73.6% | x | 12.6µM*
CCc1ccc(C(=O)NNc2ccc(F)cc2)cc1 | 0.6 | 29.6% | 7.2% | 2.9%
O=C(O)Cn1c(SCc2ccccc2)nc2ccccc21 | 0.5 | 38.3% | 11.9% | 6.5%
CCC(=O)Nc1ccc2c(c1)ncn2-c1ccc(C)cc1 | 0.9 | 2µM* | u | 2.9%
C=CCn1c(SCc2c(C)noc2C)nc2sc3c(c2c1=O)CCCCC3 | -0.4 | -62.1% | u | -0.5%
CCCN1CNc2c(c(=O)[nH]c(=S)n2CCc2ccc(OC)cc2OC)C1 | x | 19.5% | x | x
CCCN(CC(=O)Nc1ccccc1C)C(=O)COc1c(C)cccc1C | 0.4 | -25.8% | -5.8% | -0.3%
CCc1cccc2c(C(=O)COC(=O)/C=C/c3ccc(O)c(OC)c3)c[nH]c12 | 0.0 | -36.6% | 20.6µM* | 3.6%
O=C(N/N=C/c1ccc2cccc(OCc3ccccc3)c2n1)c1ccc(Br)cc1 | -4.0 | -67.4% | 16.4µM* | -0.2%
CC(=O)c1sc(NC(=O)c2ccccc2C)nc1C | 0.4 | 12.6µM* | u | 0.3%
O=c1oc2ccccc2nc1/C=C(O)/C=C/c1ccc(F)cc1 | -1.8 | -45.1% | u | 17.8µM*
CC(=O)N1CCN(Cc2nc3cc(NC(=O)c4cccc(Br)c4)ccc3n2C)CC1 | -6.1 | 32.4% | 8.2µM* | 2.6%
SMILES | IL2 activator | BRCA1 expr act | ELG1 DNA repair | Nrf2 activator
CCCn1c(=O)c2c(nc3n2CCN3Cc2ccco2)n(C)c1=O | 0.2 | 0.0% | u | 5.9%
O=C(Nc1ccc(NC(=O)c2ccco2)cc1)c1ccco1 | 6.4 | 10µM* | -0.3% | 1.5%
CCN(Cc1ccccc1)C(=O)c1cc2ccc3cccnc3c2[nH]1 | x | x | x | -0.3%
CCN(C(=O)c1coc(=O)c2ccccc12)c1ccccc1C | x | 2.5% | x | -0.4%
COC(=O)c1sccc1S(=O)(=O)N(CC(=O)Nc1c(C)cccc1C)c1ccc(C)c(C)c1 | x | x | x | 6.7%
CC(C)Oc1ccccc1NC(=O)CSc1nc2ccccc2c(=O)n1C | 0.2 | -44.4% | u | 2.7%
Cc1ccc(NC(=O)c2ccc(F)c(S(=O)(=O)N3CCOCC3)c2)cc1F | -0.7 | -45.8% | -13.2% | 2.3%
COc1ccc(OC)c(Nc2nc(-c3ccncc3)nc3ccccc23)c1 | -0.4 | -46.4% | u | 2.3%
O=C(Nc1nc(-c2ccc3c(c2)OCO3)cs1)C1CC1 | -3.0 | 4.47µM* | u | 0.1%
Cc1ccc(C)c(OCCn2cc(C(=O)c3cccs3)c3ccccc32)c1 | x | x | x | 2.7%
COc1ccc(Oc2ccc3c(C(F)(F)F)cc(C(F)(F)F)nc3n2)cc1 | -0.7 | -29.7% | -0.6% | -0.2%
O=C(Nc1ccccc1)c1nc[nH]c1C(=O)NCCCCNC(=O)c1[nH]cnc1C(=O)Nc1ccccc1 | -0.7 | 0.0% | u | 0.1%
CC(=O)c1c(C)[nH]c(C(=O)OCc2cccc(C)c2)c1C | 1.2 | -9.9% | u | 7.9%
O=C(Nc1ccc(Cl)cc1)Nc1ccccn1 | 0.0 | 37.5% | u | 10µM*
Cc1c(C(=O)N2CCN(Cc3ccc4c(c3)OCO4)CC2)sc2ncnc(N3CCN(c4ccccc4F)CC3)c12 | -0.8 | -78.2% | 6.51µM* | 0.9%
S=C(NCc1ccccc1)Nc1cccc2cnccc12 | 8.0 | -26.9% | 2.06µM* | 3.9%
CN(C)/C=C1\SC(=S)N(c2ccc(F)cc2)C1=O | -0.9 | 61.6% | 8.8% | 3.5%
CNc1ccc(Br)cc(C(=O)/C=C/c2cccc(OC)c2OC)c1=O | 0.4 | -1.7%[1.84 µM] | u | -0.2%
CCN(C(=O)c1cc2c(=O)n3cccc(C)c3nc2n1CCCOC)C1CCCCC1 | -3.6 | -32.6% | 23.1µM* | -0.2%
O=C(Nc1ccc(C(=O)O)cc1)/C(=C\C=C\c1ccccc1)NC(=O)c1ccccc1Br | 0.9 | 10µM* | u | -0.4%
CC1CN(S(=O)(=O)c2cccc(C(=O)N(Cc3nnc(-c4ccccc4Cl)o3)C3CC3)c2)CC(C)O1 (stereo unspecified) | -2.8 | -3.0% | 5.8µM* | 3.3%
COc1cccc2[nH]c3c(N4CCc5ccccc5C4)ncnc3c12 | -5.4 | -15.5% | 13µM* | 2.8%
COc1cccc(-n2c(CN3CCN(c4cccc(C)c4)C(C)C3)nc3ccc([N+](=O)[O-])cc3c2=O)c1 (stereo unspecified) | -4.3 | -29.7% | 11.6µM* | 2.7%
Cc1ccc2oc(C(=O)Nc3ccc(S(=O)(=O)Nc4onc(C)c4C)cc3)c(C)c2c1 | 3.6 | 11.2µM* | u | -0.1%
CC(=O)N1CCN(c2cc(-c3ccccc3)nc3cc(-c4cccc(Cl)c4)nn23)CC1 | 1.2 | 9.3% | x | -0.9%
SMILES | IL2 activator | BRCA1 expr act | ELG1 DNA repair | Nrf2 activator
CCCCN(Cc1ccccc1)c1ncnc2nc[nH]c12 | -1.0 | 12.6µM* | u | 1.5%
O=C(NCC1CCOCC1)c1cc(COc2cccc(C(F)(F)F)c2)on1 | -0.7 | -0.2% | 16.4µM* | -0.2%
CN1CCc2cc3c(c4c2[C@H]1[C@H](O)c1ccccc1-4)OCO3 | -0.1 | 35.5% | -2.0% | 4.3%
Cc1ccc(NC(=O)c2cnc(SCC(=O)N3CCOCC3)n(C)c2=O)cc1C | x | x | x | -0.1%
CC(=O)c1c(C)[nH]c(C(=O)CN(C)CC(=O)Nc2ccccc2Cl)c1C | -0.7 | -33.7% | 18.3µM* | 6.0%
COc1cc2c(cc1NC(=O)Nc1ccc(C)cc1)oc1ccccc12 | -2.9 | -48.5% | u | 5.2%
